Assay: COS7 lysate on small-molecule microarray, probe aHis, 635 nm (AID 1123);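 also: z-score combines 667nm fluorescence intensity with signal-to-noise per printed compound spot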
Settings: COS7 cell lysate, fluorescence, higher = more signal

| SMILES | composite z-score |
| --- | --- |
| CCOC(=O)C[C@H]1[C@H](OC(=O)c2ccccc2-c2ccccc2)[C@@H](NC(=O)c2ccc(-c3ccccc3)cc2)c2cc(OCCCO)ccc2N1C(=O)c1ccc2ccccc2n1 | 0.406 |
| C=CCC(OC(C)=O)[C@@H]1[C@@H](N(Cc2ccc(-c3ccccc3)cc2)C(=O)Cc2ccc(F)cc2)c2cc(OCCCO)ccc2N1C(=O)Cc1ccc(OC)cc1 (some centres undefined) | 0.377 |
| O=C(NCC(F)(F)F)[C@@H]1c2ccccc2C(=O)N(Cc2ccc(OC(F)(F)F)cc2)[C@H]1c1ccc(CO)cc1 | 0.96 |
| COC(=O)CCCCCCC(=O)Nc1ccc(NC(=O)CCCC[P+](c2ccccc2)(c2ccccc2)c2ccccc2)cc1 | -0.478 |
| CCCCCCc1nc(C2CC2)cc2c1[Si](C(C)C)(C(C)C)OC2 | -0.535 |
| O=C1O[C@H](c2ccccc2)[C@H](c2ccccc2)N2[C@H]1[C@@H](C(=O)Nc1nc3ccccc3s1)[C@]1(C(=O)Nc3ccccc31)[C@H]2c1ccc(OCCO)cc1 | 0.823 |
| C=C(/C(=C/C[C@H](OC(=O)c1ccncc1)c1ccc(CO)o1)c1cc(C(=O)OC)ccc1OC)C(C)C | 1.4 |
| CN(C)C(=O)[C@@]1(CCS(=O)(=O)c2ccccc2)N=C(c2ccc(OCCCO)cc2)O[C@H]1c1ccccc1 | 2.15 |
| O=C1OCCC/C=C\[C@H]2OC34C=CCN(CCN5CCOCC5)C(=O)[C@H]3N(CCCCCCO)C(=O)[C@@H]4C12 (some centres undefined) | 0.817 |
| O=C1C2C=CC(C(O)c3ccc(Br)cc3)N(Nc3ccccc3F)C2C(=O)N1c1ccccc1 (centres undefined) | 1.58 |
| CCCCC(=C=CC[C@@H](O)c1ccccc1OCCO)C[C@@H](O)COCc1ccccc1 | 1.95 |
| O=C1O[C@@H](c2ccccc2)[C@@H](c2ccccc2)N2[C@@H](c3ccc(O)cc3)[C@]3(C(=O)Nc4ccc(C#CC5=CCCCC5)cc43)[C@@H](C(=O)NC[C@H](O)c3ccccc3)[C@H]12 | 2.1 |
| NC(=O)NCC#Cc1ccc2c(c1)[C@]1(C(=O)N2)[C@H](C(=O)NC[C@H](O)c2ccccc2)[C@H]2C(=O)O[C@H](c3ccccc3)[C@H](c3ccccc3)N2[C@@H]1c1ccc(OCCO)cc1 | 0.791 |
| CC(C)N1CC=CC23O[C@@H]4C=CCOC(=O)[C@@H]4[C@H]2C(=O)N(CCCO)[C@@H]3C1=O (some centres undefined) | 2.76 |
| N#Cc1ccc(C(O)C2C=CC3C(=O)N(c4ccccc4)C(=O)C3N2Nc2ccccc2)cc1 (centres undefined) | 1.59 |
| CCCCN1CC=CC23O[C@@H]4/C=C\CCC(C)OC(=O)C4[C@H]2C(=O)N(C(CO)C(C)C)[C@@H]3C1=O (some centres undefined) | -0.407 |
| C=CCN1Cc2ccccc2[C@H]2OC(c3ccc(OCCCO)cc3)=N[C@@]2(CC=C)C1=O | 2.78 |
| CC(CO)N1C(=O)[C@@H]2[C@H]3C(=O)OCC=C[C@H]3OC23C=CCN(CCN2CCOCC2)C(=O)[C@@H]13 (some centres undefined) | -1.05 |
| CCCCCCc1nc(-c2cc(C)c(OC)c(C)c2)c(C)c2c1[Si](C(C)C)(C(C)C)OC2 | 0.0188 |
| C=C(COC)/C(=C/C[C@H](OC(=O)c1ccncc1)c1ccccc1OCCO)c1cnc2ccccc2c1 | 2.07 |
| CO[C@H]1O[C@H](CO)[C@@H](OC(=O)Nc2ccc3c(c2)OCO3)[C@H](OC(=O)c2cc3ccccc3[nH]2)[C@H]1OC(=O)c1cc2ccccc2[nH]1 | -0.0481 |
| O=C1N(Cc2ccccc2)c2ccccc2[C@@H]2OC(c3ccc(OCCCO)cc3)=N[C@]12Cc1ccccc1 | 2.23 |
| CCOC(=O)c1ccc(NC(=O)O[C@H]2[C@H](OC(=O)Nc3ccc4c(c3)OCO4)[C@@H](OC(=O)Nc3ccc4c(c3)OCO4)[C@@H](OC)O[C@@H]2CO)cc1 | 2.56 |
| C=CCC(OC(C)=O)[C@@H]1[C@@H](N(Cc2cccc3ccccc23)C(=O)Cc2ccc(OC)cc2)c2cc(OCCCO)ccc2N1C(=O)c1ccc2ccccc2n1 (some centres undefined) | 0.979 |
| COCCCNC(=O)[C@@]1(Cc2ccccc2CN=[N+]=[N-])N=C(c2ccc(OCCCO)cc2)O[C@H]1c1ccccc1 | 2.85 |
| COC(=O)[C@@]1(Cc2ccccc2)[C@H]2c3cc(C(=O)N(C)C)n(CCc4ccc(O)c(OC)c4)c3C[C@H]2CN1C(=O)c1ccccc1 | 0.316 |
| CN1C(=O)C2C=CC(C(O)COCc3ccccc3)N(N(c3ccccc3)c3ccccc3)C2C1=O (centres undefined) | 1.62 |
| CC(c1ccccc1)C(O)C1C=CC2C(=O)N(c3ccccc3)C(=O)C2N1Nc1ccc([N+](=O)[O-])cc1 (centres undefined) | 2.95 |
| [N-]=[N+]=NCc1ccccc1[C@H]1OC(c2ccc(OCCCO)cc2)=N[C@@]1(CCS(=O)(=O)c1ccccc1)C(=O)N1CCCCC1 | 2.83 |

Reference: PubChem BioAssay
